The results in this text go back to the OligoGym collection.
Note: reference of the scale not given here.

In the first experiment the target is CMYA5. As to the kind of experiment: pooled miR-30 sensor sort-seq; sequence = guide strand. The note with it: shRNA.
As to TGAATCAATGACATCTTCCTTG, the sensor-assay potency score (higher = more potent) was determined as 0.597.

TAACACTAGATTTCCTTCCTGA showed a sensor-assay potency score (higher = more potent) of 0.81. TAATACTAGATTTCCTTCCTGA had a sensor-assay potency score (higher = more potent) of 0.791.

The target of the next experiment is CNGA4. The experiment is described as above. The conditions noted are these: shRNA.
As for TAGATGACAGAGCTCATGCTAC, the sensor-assay potency score (higher = more potent) was -0.751. TTCACCTGGTGAGTAGGTCTGG: the sensor-assay potency score (higher = more potent) is -0.244. On the same count and under the same terms, the same measure for TAAGCTGTGCGGGTCTCTGTGC: -0.546; for TACCTCGTTGGTCATCTTCTTG: -0.968. The sequence TTCAATGCGGTAAGCAATCTTA came in with a sensor-assay potency score (higher = more potent) of -0.691. Sequence TTCTGAAAGATCTGCACCCGGC showed a sensor-assay potency score (higher = more potent) of -0.677. TCGGATGATGTACATCTCTTGG had a sensor-assay potency score (higher = more potent) of -1.02. In turn, ATACCAGTCAATAACTCGCCGC returned a sensor-assay potency score (higher = more potent) of -0.942. The sequence TACCAGTCAATAACTCGCCGCT came in with a sensor-assay potency score (higher = more potent) of 0.117. In turn, TATAGCAGGTCACTCGTGTAGT yielded a sensor-assay potency score (higher = more potent) of -0.135. On the same count and under the same terms, the same measure for TTCATGTTGTAGATGACAGAGC: -0.761; for TCTCGGATGATGTACATCTCTT: -0.967. Still for that read-out and setting: the result for TAACCGTGCTGCAAGTCGGGGA reads -0.253; that for TGCTTGTGGATACTCGCTCAGC, -1.17; that for ATGATGTACATCTCTTGGCCAA, -1.02. TTGATGTTGGCTGTGCGGCGGT showed a sensor-assay potency score (higher = more potent) of -0.481. TTGTAGATGACAGAGCTCATGC gave a sensor-assay potency score (higher = more potent) of -0.748. TTCAGCAGGATCTCACGTCCTT: the sensor-assay potency score (higher = more potent) stood at 0.0798.

TCGTTGGTCATCTTCTTGTTGA came in with a sensor-assay potency score (higher = more potent) of -0.985.

TAGGTCTGAATAACCTAGGCTC displayed a sensor-assay potency score (higher = more potent) of -0.534. On the same count and under the same terms, the result for ATAACCGTGCTGCAAGTCGGGG reads -1.46.

ACTGTAGTCAGTATCAGCGTGG showed a sensor-assay potency score (higher = more potent) of -0.617. With TAAGCAATCTTAAGTGCGCTGG, the sensor-assay potency score (higher = more potent) stood at 0.0217.

The next experiment addresses CNGB1. Described as above. The note with it: shRNA.
TTTCTCCAAACACAGATCCAGC: the sensor-assay potency score (higher = more potent) is -1.37. On the same count and under the same terms, the result for TTGAACTTGCAGCAGAGCATGT reads -0.734.

TTGGGTTCATCTGTGCACCCTG displayed a sensor-assay potency score (higher = more potent) of 0.488. TGCGGTAGTAGGTCTGTCCGGC: the sensor-assay potency score (higher = more potent) was 0.228. For the sequence TCTTTCTCCTCTTCAATCCGGG, the sensor-assay potency score (higher = more potent) was -0.237. Still for that read-out and setting: the result for TAGGACATACATCAGGTTGGTC reads 0.2; that for TTGTAGTTCACGTCGATGGCGA, -0.201; that for TTCATGTACTTCACCGTGCTGT, 0.284. In the case of TTTCTTCCGGAGTAACTTCTGA, the sensor-assay potency score (higher = more potent) was -0.522. In the case of TTCTTGCACACATAGTCGTTGG, the sensor-assay potency score (higher = more potent) was -0.837. Take TTCTCTTCTTCATAAGCTGGAA: the sensor-assay potency score (higher = more potent) was -0.514.

Sequence TTTGAACTTGCAGCAGAGCATG came in with a sensor-assay potency score (higher = more potent) of -1.2. Sequence TTTCTCTGTCCGCTCCTTGAAG came in with a sensor-assay potency score (higher = more potent) of -0.823. TTTGCTAACGATGTTGTAGTTC displayed a sensor-assay potency score (higher = more potent) of 0.184.
